Results on 58 molecules are retold here after PubChem BioAssay AID493098 (Sanford-Burnham Center for Chemical Genomics, 2011).

In general, inhibition refers to the drop in the measured response relative to a control, in per cent.

Where “and” joins values, the source holds several entries; their conditions need not be identical. Equal values may be shown once. The campaign covered roughly 340,000 compounds. About 1,700 (0.5%) were called active. What follows is part of a selection rich in actives, with near analogues and random picks from the rest. Values without a mark were called inactive.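 Rule for the calls: active = compounds whose inhibition of the agonist-driven luminescence signal at 20 µM reaches about 50% (limit read from the data); inactive = the rest.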

This assay deals with C-C chemokine receptor type 6 (Homo sapiens) (UniProt P51684). The assay is described as follows: CCR6 receptor antagonists, primary screen, cell-based, CHO-K1, luminescence, beta-arrestin, uHTS (AID 493098).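 Note: cells stimulated with CCL20 at 14 nM final; plate controls were DMSO with CCL20 for no effect and DMSO without agonist for full effect.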 To be noted: CHO-K1 CCR6 PathHunter beta-arrestin, CCL20-stimulated, at 20 µM, stronger effect = higher value.
C-C chemokine receptor type 6 (Homo sapiens), sequence (P51684 whole entry, looked up): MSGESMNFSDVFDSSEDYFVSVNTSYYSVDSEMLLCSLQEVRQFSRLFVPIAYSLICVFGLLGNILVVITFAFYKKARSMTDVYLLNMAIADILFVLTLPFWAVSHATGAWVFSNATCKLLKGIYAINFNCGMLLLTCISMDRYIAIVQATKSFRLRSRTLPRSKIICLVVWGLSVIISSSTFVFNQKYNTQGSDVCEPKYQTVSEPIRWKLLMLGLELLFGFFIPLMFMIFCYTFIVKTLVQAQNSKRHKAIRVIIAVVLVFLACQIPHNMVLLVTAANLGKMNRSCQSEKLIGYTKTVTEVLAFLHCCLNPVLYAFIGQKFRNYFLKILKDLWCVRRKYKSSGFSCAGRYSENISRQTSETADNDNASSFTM
As to `COC(=O)c1ccc(NC(=S)NN2CCOCC2)cc1`, the inhibition is 1.46%.

For the molecule `CCOC(=O)c1nnn2c1nc(N1CCN(c3ccccc3)CC1)c1ccccc12`, the inhibition was 13.9%. Turning to `Cc1ccc(Br)c(NS(=O)(=O)c2cccc(C(=O)N3CCNC(=O)C3)c2)c1`, the inhibition is -11%. Consider `Cc1cc(Cl)nc(NC(=O)Nc2cccc(Cl)c2)n1`, for which the inhibition is 16%. Regarding `COC(=O)c1cccc(C(=O)N2CCC(CCC(=O)NCc3ccc(F)cc3)CC2)c1`, the inhibition was 7.16%.

For `CCOc1ccc(-n2c(O)c(/C=N/Nc3nc(C)cc(C)n3)c3ccccc3c2=O)cc1`, the inhibition was 52.4% (active).

With `CCOc1ccc2[nH]c3nc(SCC(=O)NC4CCCC4)nnc3c2c1`, the inhibition is 15.4%. With `COC(=O)Cc1c(-c2[nH]c3ccccc3c2CC(=O)OC)[nH]c2ccccc12`, the inhibition is 85.9% (active). Regarding `CCOC(=O)c1cnc(Nc2nc3ccccc3o2)nc1CSC(=S)N1CCCCC1`, the inhibition was 66.8% (active).

On to `CCC(=C/c1sc2ccc3ccccc3c2[n+]1C)/C=C1\Sc2ccc3ccccc3c2N1C`, for which the inhibition was 66.6% (active). Consider `C/C(N)=C(/C#N)C(=O)COC(=O)C1=NN(c2ccccc2)C(=O)CC1`, for which the inhibition is 7.03%. For `CCN(CC)CCCSc1nc2ccccc2s1`, the inhibition was -12.8%. `CCOc1cc(C(=O)OCC(=O)Nc2cccc(C)c2)ccc1OCC(=O)N1CCOCC1`: the inhibition is 1.35%.

Turning to `Cc1nn(C(C)CC(=O)O)c(C)c1C` (stereo not drawn), the inhibition is -5.98%. With `COc1ccc(NC(=O)c2oc3ccc(S(=O)(=O)N4CCOCC4)cc3c2C)cc1`, the inhibition is 8.2%. The same measure for `COc1ccc(-c2csc(Cc3nc(O)cs3)n2)cc1`: 68.3% (active); for `O=C(CN(Cc1ccc(Br)cc1)S(=O)(=O)c1ccccc1)NCc1ccncc1`: 28.9%. Then `Nc1nnnn1/N=C/c1cc([N+](=O)[O-])ccc1O`, with 23.1%. For `Cc1ccc2c(C)c(C(=O)N3CCC(N4CCC(C(=O)NC5CC5)CC4)CC3)oc2c1`, the inhibition is 1.71%.

Consider `COc1ccc(C(=O)NCc2ccccc2C)cc1S(=O)(=O)NC1CCCC1`, for which the inhibition was 2.68%. Turning to `Cc1nc(-c2ccc(F)cc2)c(CC(=O)Nc2cc(S(=O)(=O)N3CCCCC3)ccc2C)s1`, the inhibition was 5.08%. On to `C=CCn1c(C(C)NC(=O)CC)nc2ccccc21` (stereo not drawn), for which the inhibition was 2.5%.

For the molecule `CC(C)N(Cc1ccccc1)C(=S)Nc1ccc(OC(F)F)cc1`, the inhibition was 18.4%. Then `Cc1ccc2oc(=O)c3cnn(CC(=O)N(Cc4ccco4)C4CCCCC4)c3c2c1`, with 20.4%; and `c1ccc2c(c1)OC1OC2Oc2ccccc21`, with 19.4%. `CCn1c(=O)c2ccccc2n(CC(=O)N2CCCc3ccccc32)c1=O`: the inhibition is 9.45%. As for `COc1ccc(C(=O)NC(=S)NNC(=O)CCc2ccccc2)cc1`, the inhibition is 63.5% (active). Take `CCC(=O)Nc1nc(C)c(C(=O)Nc2cccc(Cl)c2)s1`: the inhibition was 5.65%. With `O=[N+]([O-])c1ccc(N=NNc2ccc([N+](=O)[O-])cc2)cc1`, the inhibition is 58.2% (active). Consider `COc1ccc2c(c1)[C@H]1[C@H](CO2)[C@H](c2ccccc2)[C@]2(C)C(=O)Nc3cc(F)c(F)cc3C(=O)N12`, for which the inhibition is -0.31%. Take `O=C(C1CC1)N1N=C(c2ccc(Br)cc2)CC1(O)C(F)(F)F` (stereo not drawn): the inhibition is 2.39%. As for `COC(=O)c1ccc(NCc2cc(O)ccc2O)cc1`, the inhibition was 20.3%. Then `O=[N+]([O-])c1ccccc1S(=O)(=O)Nc1cccc2cccnc12`, with 54.6% (active); and `COc1cc(CNc2ncn[nH]2)ccc1OCc1ccccc1C`, with -5.7%; and `CCc1nccn1S(=O)(=O)c1cccc([N+](=O)[O-])c1`, with 3.26%.

With `Cc1ccc(S(=O)(=O)NCc2ccc(C(=O)NC3CCC(C)CC3)cc2)cc1` (stereo not drawn), the inhibition is 19.3%. Then `CCOc1ccc(NC(=O)c2nc(SCC)ncc2Cl)cc1`, with 3.21%; and `COc1ccc(CS(=O)/C(Cl)=C(/Cl)C(=O)Nc2ccc(OC)nc2)cc1` (stereo not drawn), with 95.4% (active). Regarding `COCC1CCCN(Cc2cn[nH]c2-c2cc3ccccc3o2)C1` (stereo not drawn), the inhibition is 7.28%.

As to `O=C(N/N=C/c1cc(Cl)cc([N+](=O)[O-])c1O)C(O)(c1ccccc1)c1ccccc1`, the inhibition was 54.2% (active).

With `COc1cc(OC)cc(-c2cc3nc(C4CCN(C(=O)OC(C)(C)C)CC4)cc(=O)n3[nH]2)c1`, the inhibition was -12.3%. Turning to `COc1cc(CN2CC(C)CC(C)C2)cc([N+](=O)[O-])c1O` (stereo not drawn), the inhibition was 5.99%. Then `Cc1c(NC(=O)CSc2nnc(-c3cccnc3)n2N)c(=O)n(-c2ccccc2)n1C`, with 5.23%; and `COc1ccc(CNc2nccs2)cc1`, with 19.1%; and `O=C1C=C(NS(=O)(=O)c2ccccc2)C(=O)c2ccccc21`, with 29.7%.

Consider `Cc1cccc(NC(=O)CCN2CC(C)CC(C)C2)c1` (stereo not drawn), for which the inhibition is 8.72%.

Regarding `Cc1nc2nc(SCC(=O)Nc3cccc(F)c3)[nH]c2cc1Br`, the inhibition was -8.14%. As to `NCC(=O)c1cccc2ccc[n+]([O-])c12`, the inhibition was -4.01%. For `CC1(C)C=Cc2c(ccc3c2OC[C@@H](c2ccc(O)cc2O)C3)O1`, the inhibition was -20.6%.

Turning to `Cc1c(S(=O)(=O)N2CC(C)CC(C)C2)c(=O)n(C)c(=O)n1C` (stereo not drawn), the inhibition was -1.65%.

For `CCCC1CCC(=NNC(=S)NCCc2ccccc2)CC1` (stereo not drawn), the inhibition was 54.4% (active). As for `CC(=NNC(=S)N1CCCCCC1)c1ccccn1`, the inhibition is 21.3%. Then `Cc1cc(C)cc(OCC(=O)NNC(=O)CCN2C(=O)c3ccccc3C2=O)c1`, with 10.7%.

For `COc1ccc(NC(=O)CC(NC(C)c2ccccc2)C(=O)O)cc1` (stereo not drawn), the inhibition is 0.17%. Then `C/C(=N\NC(=O)Cc1ccc(Cl)cc1)c1ccccn1`, with 102% (active); and `C=CCn1c(P(C)(=O)O)nc2ccccc21`, with 2.22% and 1.13%; and `O=C(Nc1ccc(Br)cc1F)C1CC(=O)N(C2CCCCC2)C1` (stereo not drawn), with 1.54%. With `COc1ccc(NC(=O)COC(=O)c2ccc(NS(=O)(=O)/C=C/c3ccccc3)cc2)cc1`, the inhibition was 21.3%.
